Results from publication PMC4336329 (PLoS ONE, 2015).
Screen size: about 310,000 compounds; about 14,000 (4.5%) showed an effect of 50% or more. The effect is printed as a negative number. Many of the other results were omitted from the sample, so strong results are more common in it than they were.

These molecules were tested against human ether-à-go-go-related gene (hERG) potassium channel (human, UniProt Q12809) (assay: primary screen, population patch clamp on CHO cells stably expressing hERG; higher = less effect of the substance).
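Note: peak tail current of the secondary pulse compared with the same well before compound.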

human ether-à-go-go-related gene (hERG) potassium channel, sequence (Q12809 whole entry, looked up): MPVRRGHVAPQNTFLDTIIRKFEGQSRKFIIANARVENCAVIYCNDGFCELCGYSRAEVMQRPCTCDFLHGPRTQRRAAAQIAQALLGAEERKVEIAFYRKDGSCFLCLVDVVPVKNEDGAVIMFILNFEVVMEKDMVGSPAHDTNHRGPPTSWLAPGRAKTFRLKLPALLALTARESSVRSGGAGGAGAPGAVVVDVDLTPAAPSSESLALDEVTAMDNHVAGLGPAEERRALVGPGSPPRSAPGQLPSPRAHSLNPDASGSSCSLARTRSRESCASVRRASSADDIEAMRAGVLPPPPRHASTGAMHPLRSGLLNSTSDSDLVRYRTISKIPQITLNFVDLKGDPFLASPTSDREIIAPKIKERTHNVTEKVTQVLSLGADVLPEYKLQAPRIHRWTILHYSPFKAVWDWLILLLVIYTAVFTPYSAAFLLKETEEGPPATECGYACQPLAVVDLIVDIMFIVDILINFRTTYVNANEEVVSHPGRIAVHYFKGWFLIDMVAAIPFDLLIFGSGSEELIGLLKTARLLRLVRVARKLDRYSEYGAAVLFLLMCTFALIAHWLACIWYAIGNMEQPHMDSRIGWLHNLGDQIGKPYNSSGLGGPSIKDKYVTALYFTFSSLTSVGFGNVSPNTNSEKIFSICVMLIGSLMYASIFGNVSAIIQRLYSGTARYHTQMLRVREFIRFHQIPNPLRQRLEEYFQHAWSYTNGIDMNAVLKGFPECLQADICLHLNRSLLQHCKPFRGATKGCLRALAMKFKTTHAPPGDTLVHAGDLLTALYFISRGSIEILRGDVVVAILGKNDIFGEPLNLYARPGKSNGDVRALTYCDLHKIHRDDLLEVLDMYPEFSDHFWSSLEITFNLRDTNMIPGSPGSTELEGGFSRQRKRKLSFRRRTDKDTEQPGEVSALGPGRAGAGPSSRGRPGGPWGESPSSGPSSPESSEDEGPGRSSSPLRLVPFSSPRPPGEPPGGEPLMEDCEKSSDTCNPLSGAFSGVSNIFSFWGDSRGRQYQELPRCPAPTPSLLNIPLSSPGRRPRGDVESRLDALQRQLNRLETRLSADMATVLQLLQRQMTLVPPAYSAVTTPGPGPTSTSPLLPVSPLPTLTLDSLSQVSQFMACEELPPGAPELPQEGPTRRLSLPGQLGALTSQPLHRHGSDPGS

| SMILES | hERG current change (%, negative = inhibition) at 10uM |
| --- | --- |
| N#Cc1nc(COc2ccc(F)cc2)oc1N1CCCC1 | -46.7% |
| CCOC(=O)C1CCCN(c2nc3c(C)cccn3c(=O)c2/C=C(\C#N)C(=O)NCc2ccco2)C1 (stereo not drawn) | -49.7% |
| O=C(Cn1nc(-c2ccccc2)ccc1=O)NCCN1CCN(c2cccc(Cl)c2)CC1 | -24.4% |
| CCN(CC(=O)Nc1c(F)cccc1F)C(=O)CSc1ccc(F)cc1 | -14.3% |
| CSc1ccc(C(=O)C2CCCN(Cc3cccnc3)C2)cc1 (stereo not drawn) | -53% |
| O=C(NCc1ccco1)/C(=C/c1ccc(F)cc1)NC(=O)c1ccccc1 | -14.1% |
| COc1ccc(/C=C/C(=O)NCCCN2CCCCCC2)cc1 | -58.3% |
| Cc1ccc(S(=O)(=O)N(CC(=O)N2CCC(C)CC2)c2cccc(C)c2)cc1 | -55.1% |
| CCc1ccc(N(C(=O)Cc2cccs2)C(C(=O)NC2CCCCC2)c2cn(C)nc2C)cc1 (stereo not drawn) | -21.4% |
| COc1cc(CN2CCCC(C(=O)c3sccc3C)C2)cc(OC)c1O (stereo not drawn) | -47.8% |
| CC(c1nc2ccccc2c(=O)[nH]1)N1CCCN(S(=O)(=O)c2ccc(F)cc2)CC1 (stereo not drawn) | -59.1% |
| COc1ccc(OC)c(NC(=O)c2cc(S(=O)(=O)N(C)C)ccc2N2CCCC2)c1 | -68.1% |
| CCc1noc(C)c1C(=O)N1CCN(S(=O)(=O)c2cc(C)ccc2C)CC1 | -1.66% |
| COc1ccccc1NC(=O)COC(=O)C1CCN(/C=C/C(=O)C(F)(F)F)CC1 | -49.6% |
| COc1ccc2c(C)c(CCC(=O)NCCCN3CCCC3=O)c(=O)oc2c1C | 1.56% |
| CN(C)C(=O)c1cc2cc([N+](=O)[O-])ccc2s1 | -38.9% |
| COc1ccc(F)c(CN2CCC(CO)(Cc3cccc(C(F)(F)F)c3)CC2)c1 | -58.4% |
| Cc1ccc(CN2CCN(C(=O)c3ccncc3)CC2)cc1.O=C(O)C(=O)O | -0.159% |
| Clc1ccc(CSc2cc3c(nn2)-c2ccccc2CC3)cc1 | 23% |
| Cc1ccc2c(c1)N(CC(=O)N1CCCCC1)C(=O)C(C)O2 (stereo not drawn) | 11.9% |
| CCN1CCN(c2cc(C)c3cc(NC(=S)N4CCCC4)ccc3n2)CC1 | -15.9% |
| COc1ccc(NC(=S)N2CCN(Cc3ccccc3)CC2)c(OC)c1 | -5.79% |

| SMILES | hERG current change (%, negative = inhibition) at 10uM |
| --- | --- |
| Cc1cccc(-n2ccnc2CN2CCC(CO)(Cc3ccccc3)CC2)c1 | -50.1% |
| COc1ccc(Nc2c(-c3ccc(C)cc3)nc3cnccn23)cc1 | -24.5% |
| COc1ccc(CCNC(=O)CSc2nc(=O)n3cccc(C)c3n2)cc1OC | 15.8% |
| O=S(=O)(NCCN1CCCC1)c1ccc(Cl)cc1 | 10.3% |
| CCn1c(=O)c(C(=O)CN2CCc3ccccc32)c(N)n(Cc2ccccc2)c1=O | 19% |
| O=C1CC2(CCCC2)Oc2ccc(F)cc21 | -8.58% |
| COCCOc1cc(NC(=O)c2cccc(OC)c2)c(Cl)cc1Cl | 6.22% |
| CCc1ccc(CN(C)C(=O)C2CCC(=O)N(Cc3cccc(OC)c3)C2)nc1 (stereo not drawn) | -18.8% |
| CN(C)NC(=S)Nc1ccc(S(=O)(=O)N2CCCCC2)cc1 | -5.26% |
| O=C(N/N=C\c1ccc(COc2ccc([N+](=O)[O-])cc2)o1)c1ccc(Cl)cc1 | -67.6% |
| Cl.NC(N)=NC(N)=Nc1ccc(SC(F)(F)F)cc1 | -21.3% |
| O=C(NCc1ccc(Cl)cc1)C1CCN(C(=O)c2ccco2)CC1 | -41.4% |
| COc1cc(-c2nc3sc(C)c(C)c3c(=O)o2)cc(OC)c1OC | 19% |
| COC(=O)c1ccccc1NC(=S)N(Cc1ccc2c(c1)OCO2)Cc1cc2ccc(C)cc2[nH]c1=O | 15.1% |
| CSc1cccc(NC(=S)N2CCC(N(C)C3CCCC3)CC2)c1 | -29.2% |
| Cl.OC(CN1C2=NCCN2c2ccccc21)c1ccccc1 (stereo not drawn) | -42.7% |
| COc1cc(/C=C/c2cccc[n+]2C)ccc1OCC(=O)Nc1ccccc1.[I-] | 8.86% |
| Cc1ccccc1C(=O)c1ccc2c(c1)n(C)c(=O)n2C | 2.11% |
| COc1ccc(NC(=O)C(=O)NCCN2CCN(C(=O)c3ccc(C)cc3)CC2)cc1 | -75.4% |
| CC(=O)c1cccc(CN2CCCC(CCC(=O)NCc3ccccc3F)C2)c1 (stereo not drawn) | -48.5% |
| CCN(c1ccc(OC)cc1)S(=O)(=O)c1nnc(NC(=O)c2ccccc2Cl)s1 | 15.5% |
| Clc1ccc(CN2CCCCCCC2)cc1Cl | 3.83% |

| SMILES | hERG current change (%, negative = inhibition) at 10uM |
| --- | --- |
| CCOc1ccc(CCNC(=O)CSCC(=O)Nc2cccc(C)c2)cc1OCC | -8.35% |
| O=[N+]([O-])c1cc(/C=N\Nc2ccccn2)ccc1Cl | 18.4% |
| COC(=O)c1ccc(NC(=O)COc2ccc(S(=O)(=O)N3CCCCC3)cc2)cc1 | -9.57% |
| CCOC(=O)N1CCN(C(=O)CSc2nc3c([nH]c4ccccc43)c(=O)n2CCOC)CC1 | -65.1% |
| COCCN1Cc2cccc(C(=O)Nc3cccnc3)c2C1=O | -32.6% |
| Cc1ccccc1NS(=O)(=O)c1cc(C(=O)NCc2ccco2)ccc1C | -20.3% |
| CC(/C=N/n1cnnc1)=C\c1ccco1 | -16.9% |
| O=C(NCCO)c1ccc2[nH]c3ccccc3c2c1 | 9.18% |
| CC1CCN(C(=O)CNC(=O)CNC(=O)Cc2ccccc2)CC1 | 4.9% |
| O=C(NN1C(=O)c2ccccc2NC1c1ccco1)c1ccc(Br)cc1 (stereo not drawn) | -76.6% |
| CCc1ccccc1NC(=O)CN1CCN(C(=O)c2cccc(-n3cnnn3)c2)CC1 | -65% |
| CCc1ccccc1NC(=O)CCC(=O)N1CCSc2ccccc21 | -14.7% |
| CCOC(=O)N1CCN(C(=O)c2cc(COc3cccc(C(F)(F)F)c3)on2)CC1 | -76.7% |
| COc1ccc(N2CCN(C(=O)CSc3nnc4c(C)cc5cc(C)ccc5n34)CC2)cc1 | -21.2% |
| CN(Cc1cccc(Cl)c1)C(=O)C1CCN(C(=O)Nc2ccccc2)CC1 | -55.9% |
| CCc1cccc(OCC(O)Cn2c(N3CCCCC3)nc3c2c(=O)[nH]c(=O)n3C)c1 (stereo not drawn) | 13.7% |
| COc1ccc(OC)c(/C=N\NC(=O)c2ccc(COc3ccc(C)cc3[N+](=O)[O-])o2)c1 | 16.2% |
| O=C(Nc1ccc(F)cc1)C1CCCN(c2cnccn2)C1 (stereo not drawn) | -11.9% |
| CN(CCOc1ccccc1)C(=O)C1CCC(=O)N(CCCN2CCCC2=O)C1 (stereo not drawn) | 27.5% |
| O=C(Cc1cccc2ccccc12)N1CC[C@@]2(O)CCCC[C@H]2C1 | 12.5% |
| CCOC(=O)N1CCN(S(=O)(=O)c2ccc(C(=O)N(CCN(C)C)c3nc4ccc(CC)cc4s3)cc2)CC1.Cl | -51.9% |
| CCOC(=O)c1ccc(S(=O)(=O)NNC(=O)COc2ccccc2C)cc1 | 27.5% |

| SMILES | hERG current change (%, negative = inhibition) at 10uM |
| --- | --- |
| O=[N+]([O-])c1ccc(-c2ccc(S(=O)(=O)NCCN3CCCC3)cc2)cc1 | -77.7% |
| COc1ccccc1NC(=O)CSc1nnc(COc2ccc(Cl)cc2)n1Cc1ccco1 | -12.7% |
| CCCNC(=O)c1onc(CSc2ccc(Cl)cc2)c1C(=O)NCCOC | -19.7% |
| CCOC(=O)C1(CCc2ccccc2)CCN(C(=O)CN2CCOC2=O)CC1 | 14.6% |
| COc1ccc2[nH]c(C)c(CCNC(=S)Nc3ccccc3OC)c2c1 | 8.79% |
| CC(C)=CCCC(C)N(C=O)C(C)CCC=C(C)C (stereo not drawn) | -1.01% |
| Cc1ccc(OCC(=O)Nc2nnc(S(=O)(=O)N3CCC(C)CC3)s2)cc1 | 19.2% |
| Cc1ccc(C(=O)NCc2ccco2)cc1S(=O)(=O)N1CCCCC1 | -18.6% |
| Cn1cc(CN2CCC(C(=O)Nc3ccc(Oc4ccccc4F)cc3)CC2)cn1 | -65.6% |
| COc1ccc2c(=O)c3c(=O)n(CCc4ccccc4)c(C(C)C)nc3oc2c1 | 5.79% |
| CCN1CCc2c(OCC(=O)N3CCCCC3)cccc2C1=O | 5.33% |
| O=C(Nc1cc(S(=O)(=O)N2CCOCC2)ccc1Oc1ccc(F)cc1)C1=COCCO1 | -69.8% |
| Cc1ccc(OCc2cc(C(=O)N3CCC(Oc4cccnc4)CC3)no2)cc1C | -56.7% |
| COc1ccccc1-n1c(SCC(=O)NC2CC2)nc2ccccc2c1=O | -23.1% |
| CN(c1ccccc1)S(=O)(=O)c1cccc(NC(=O)CN2CCCc3ccccc32)c1 | -2.81% |
| CC(=O)Nc1cccc(OCc2cnc(Cl)s2)c1 | 11.4% |
| CCCC(C)C1(CC)C(=O)NC(=O)N=C1N (stereo not drawn) | -76.5% |
| Cc1ccc(NC(=O)C2CCN(C(=O)[C@@H]3Cc4ccccc4CN3)CC2)c(C)c1 | -41.4% |
| CCN1CCCC1CNCc1cccc(OC)c1OCc1ccccc1.Cl (stereo not drawn) | -26.9% |
| COc1ccc(-c2cc(C(=O)NCCCN3CCOCC3)c3ccccc3n2)cc1OC | -7.5% |
| OC(c1ccc2c(c1)OCO2)c1nccc2ccccc12 (stereo not drawn) | -1.04% |
